# Laboratory results reported in PubChem BioAssay AID1053118 (Broad Institute, 2014).
# Potency and affinity values are given separately. The source made the active and inactive calls.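 Rule for the calls: active = fitted half-maximal concentration for ATP signal loss at most twice the top valid dose; inconclusive = flat curve between -70 and -30%, or an invalid fit; inactive = flat within ±30%, wrong direction, or potency past limit.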
# Assay: HepG2 cell cytotoxicity, dose response, cytotoxicity control, cherry-picks, set 5 (AID 1053118)
smiles,measurement,value
C=C1C(=O)O[C@@H]2C[C@@H](C)[C@@H]3C=CC(=O)[C@@]3(C)[C@@H](O)[C@H]12,outcome,inactive
